Measles CPE = protection of cells from measles virus; Measles virus-infected cells, CPE protection, absorbance; protection (pct of control), % at 4 µM; 140,000 tested, 1.5% active; AID 841; in the data active = protection mostly above about 24%, no sharp cut-off; inactive = mostly below about 26%
CYP2C9 act = CYP2C9 (human) activation. activation factor at 5 µM. AID 1024. P11712. recombinant CYP2C9, luciferin-H conversion, luminescence; hits give high values; factor 1 = untreated enzyme, 0 = blocked. 96,000 tested, 1.4% active;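 active = activation factor of 2 or more for CYP2C9 at a 5 µM dose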
Target sequence (P11712 whole entry, looked up): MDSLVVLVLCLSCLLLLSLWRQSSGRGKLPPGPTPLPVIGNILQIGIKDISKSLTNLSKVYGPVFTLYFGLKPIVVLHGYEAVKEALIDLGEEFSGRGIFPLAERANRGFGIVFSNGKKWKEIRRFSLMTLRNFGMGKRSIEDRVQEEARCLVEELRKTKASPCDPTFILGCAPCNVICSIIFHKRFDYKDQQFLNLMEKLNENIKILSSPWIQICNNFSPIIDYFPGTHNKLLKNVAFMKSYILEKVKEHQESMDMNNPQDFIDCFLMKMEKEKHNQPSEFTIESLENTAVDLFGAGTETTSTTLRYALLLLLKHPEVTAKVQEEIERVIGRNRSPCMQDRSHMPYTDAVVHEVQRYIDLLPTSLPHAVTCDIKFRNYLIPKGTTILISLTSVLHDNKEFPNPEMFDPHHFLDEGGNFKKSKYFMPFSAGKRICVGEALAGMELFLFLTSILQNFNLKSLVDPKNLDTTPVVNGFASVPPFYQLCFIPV
CYP2C19 activ = activators of human cytochrome P450 2C19 | P33261 | recombinant CYP2C19, luciferin-H EGE luminescence; hits give high values; 0 = fully inhibited enzyme, 1 = untreated enzyme | activation factor at 5 µM | 96,000 tested, under 10 active;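 active = activation factor of at least 2 at 5 µM in the primary screen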
CYP2C9 inhib = blocks human cytochrome P450 2C9; CYP2C9 Supersomes, luciferin-H conversion, luminescence; AID 777; 96,000 tested, 20% active; inhibition, % at 5 µM;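 active = blocking of liver enzyme CYP2C9 beyond about 50% at 5 µM, limit read from the data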
CYP2C19 inhib = inhibitors of human CYP2C19. P33261. 96,000 tested, 21% active. CYP2C19 Supersomes, luciferin-H EGE luminescence, 30 min. inhibition, % at 5 µM;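 active = CYP2C19 inhibition above a set limit at 5 µM in the primary screen, cut at about 50% in these data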
Of the large screens only hits and unclear results are named; the others gave an inactive call. A selection: hits, their analogues and other compounds. The true share with any hit is near 22%.

CCCCn1c(-c2cc(Cl)ccc2OC)n[nH]c1=S	CYP2C19 inhib 72
O=C(O)c1ccc(CNCc2ccc(Cl)cc2)cc1	none (no result: CYP2C9 act, CYP2C19 activ, CYP2C9 inhib, CYP2C19 inhib)
O=C(COC(=O)c1c2c(nc3ccccc13)CCCC2)Nc1ccc2c(c1)OCO2	CYP2C9 inhib 77, CYP2C19 inhib 76
COc1ccc(S(=O)(=O)N(CCc2ccccc2)CC(=O)NC(C)C)cc1	CYP2C9 inhib 58, CYP2C19 inhib 56
CC(=O)Nc1cccc(NC(=O)CSc2nc3ccccc3o2)c1	none (no result: CYP2C9 act, CYP2C19 activ, CYP2C9 inhib, CYP2C19 inhib)
COc1ccc(Cl)cc1N1C(=O)CC(N2CCc3ccccc32)C1=O (configuration not stated)	CYP2C19 inhib 91.0
COc1cc(OC)cc(C(=O)N[C@H](C(=O)OCC(=O)Nc2ccc(F)c(F)c2)C(C)C)c1	none (no result: CYP2C9 act, CYP2C19 activ, CYP2C9 inhib, CYP2C19 inhib)
Cc1ccc2[nH]c3c(=O)n(CCN4CCOCC4)cnc3c2c1	none
CN(C(=O)/C(N=Nc1cccc(C(F)(F)F)c1)=C(\O)C(F)(F)F)c1ccccc1	CYP2C9 inhib 80, CYP2C19 inhib 82
COc1ccc(-c2cc(-c3ccccc3)nc(-c3ccc4c(c3)NC(=O)CO4)c2)cc1	none
C(=C\c1nc(N2CCCCCC2)c2ccccc2n1)/c1ccccc1	none (no result: CYP2C9 act, CYP2C19 activ, CYP2C9 inhib, CYP2C19 inhib)
Cc1csc(CCc2nc(C)cs2)n1	none
O=C(/C=C/Nc1ccc(F)cc1F)c1cccs1	none (no result: CYP2C9 act, CYP2C19 activ, CYP2C9 inhib, CYP2C19 inhib)
Cc1ccc(-c2nnc(SCC(=O)N3CCCc4ccccc43)n2N)cc1	CYP2C19 inhib 58
Cc1ccc(-c2nnc(CSc3nc(C(C)C)nc4sc(C)c(C)c34)o2)cc1	none (no result: CYP2C9 act, CYP2C19 activ, CYP2C9 inhib, CYP2C19 inhib)
COc1ccc(N2CCN(C(=O)CN3CCN(C(c4ccccc4)c4ccccc4)CC3)CC2)cc1	none (no result: CYP2C9 act, CYP2C19 activ, CYP2C9 inhib, CYP2C19 inhib)
Cc1cccc(COc2ncnc3nc[nH]c23)c1	none (no result: CYP2C9 act, CYP2C19 activ, CYP2C9 inhib, CYP2C19 inhib)
Cc1ccc2[nH]c3c(=O)n(CCc4cnc[nH]4)cnc3c2c1	CYP2C9 inhib 97, CYP2C19 inhib 99
CC(=O)O/N=C/c1c(N2CCOCC2)n(C)c2ccccc12	none
CN(C)C(=S)SCC(=O)Nc1ccc(Cl)cc1Cl	none (no result: CYP2C9 act, CYP2C19 activ, CYP2C9 inhib, CYP2C19 inhib)
Cc1ccc(-c2nn(CC(N)=O)c(=O)c3ccccc23)cc1S(=O)(=O)N(C)C	CYP2C9 inhib 59
Cc1ccc(CN2CCN(/N=C/c3ccc(C(F)(F)F)cc3)CC2)c(C)c1	none (no result: CYP2C9 act, CYP2C19 activ, CYP2C9 inhib, CYP2C19 inhib)
CC(OC(=O)c1cccs1)C(=O)NCc1ccc2c(c1)OCO2 (configuration not stated)	CYP2C9 inhib 67
C=CCn1c(SCC(=O)Nc2ccccc2)nnc1-c1cccc(S(=O)(=O)N2CCOCC2)c1	CYP2C9 inhib 54.7, CYP2C19 inhib 66.5
CCCC1CC(c2csc(N)n2)CCO1 (configuration not stated)	CYP2C9 inhib 76, CYP2C19 inhib 80
CC(Sc1nnc(-c2cccs2)n1-c1ccccc1)C(=O)NCc1ccco1 (configuration not stated)	CYP2C9 inhib 82, CYP2C19 inhib 71
Cc1ccc(C(=O)CSc2nnc(COc3cc(C)cc(C)c3)o2)cc1	none
NC(=O)CC[C@@H]1NC(=O)[C@H](Cc2ccc(O)cc2)NC(=O)c2cc([N+](=O)[O-])cc(F)c2OCC[C@@H](C(N)=O)NC1=O	Measles CPE 31 (no result: CYP2C9 act, CYP2C19 activ, CYP2C9 inhib, CYP2C19 inhib)
CCOc1nc(-c2ccc(Cl)cc2Cl)ccc1C#N	none
CCN(CC)S(=O)(=O)c1cccc(-c2nnc(SCc3nnc(-c4cccs4)o3)n2N)c1	CYP2C9 inhib 75.8, CYP2C19 inhib 58.5
CCn1nnnc1SCC(=O)N1CCCc2ccccc21	none (no result: CYP2C9 act, CYP2C19 activ, CYP2C9 inhib, CYP2C19 inhib)
COc1ccc(S(=O)(=O)O/N=C2\CCSc3ccc(C)cc32)cc1	CYP2C19 inhib 56
CCn1c(COc2cccc(C)c2)nnc1SCC(=O)Nc1cccc(C(=O)O)c1	CYP2C9 inhib 79
Nc1c2c(nc3ccc(Br)cc13)N(c1ccccc1)CC2	CYP2C9 inhib 87, CYP2C19 inhib 89
CC(=O)Nc1ccc(SCC(=O)c2cc(C)n(C)c2C)cc1	Measles CPE 46, CYP2C19 inhib 79
c1ccc(CSc2ncnc3c2cnn3-c2ccccc2)cc1	none (no result: CYP2C9 act, CYP2C19 activ, CYP2C9 inhib, CYP2C19 inhib)
CCc1ccc2[nH]c(=O)c(CN(CCN3CCOCC3)C(=O)Nc3ccccc3F)cc2c1	CYP2C9 inhib 52
O=C(c1cc2ccccc2c(=O)o1)N1CCc2ccccc2C1	CYP2C9 act 2.5
COc1cc(NS(=O)(=O)c2ccc(Cl)cc2)c(C(=O)O)cc1OC	none (no result: CYP2C9 act, CYP2C19 activ, CYP2C9 inhib, CYP2C19 inhib)
CC1=C(C(N)=O)C(c2ccc(Cl)cc2Cl)n2ncnc2N1 (configuration not stated)	CYP2C19 inhib 51
CC(C)[C@H](NC(=O)c1ccccc1)C(=O)OCC(=O)c1ccc2c(c1)NC(=O)CO2	CYP2C19 inhib 52.3
Cc1ccc(C)c(S(=O)(=O)Nc2ccc(S(=O)(=O)Nc3onc(C)c3C)cc2)c1	CYP2C9 inhib 71
O=C(OC(C(=O)NCC1CCCO1)c1ccc(F)cc1)c1ccco1 (configuration not stated)	none
Cc1nc(SCC(=O)Nc2ccc(C)c(F)c2)c2oc3ccccc3c2n1	CYP2C9 inhib 93.0, CYP2C19 inhib 79.4
C=CCOC(=O)C1=C(C)NC(=O)NC1c1ccc(OC(=O)c2ccco2)c(OC)c1 (configuration not stated)	none
O=C(NCCc1c[nH]c2ccccc12)[C@@H]1C[C@H]1[C@@H](NP(=O)(c1ccccc1)c1ccccc1)c1ccccc1	none (no result: CYP2C9 act, CYP2C19 activ, CYP2C9 inhib, CYP2C19 inhib)
N#CC(c1ccc(Cl)nn1)c1ccc(Cl)cc1Cl (configuration not stated)	CYP2C19 inhib 96.1
Cc1ccc(/C=C/c2nc3ccccc3s2)s1	CYP2C19 inhib 72
C=CCOc1c(Cl)cc(CNCCC)cc1Cl	CYP2C19 inhib 59
CS(=O)(=O)N1CCc2cc(-c3csc(NC(=O)Cc4cccs4)n3)ccc21	Measles CPE 101.4, CYP2C9 inhib 83.4, CYP2C19 inhib 89.5
O=C(NC1CCCCC1)C(c1ccc2ncccc2c1)N(Cc1ccco1)C(=O)c1ccc2c(c1)OCCO2 (configuration not stated)	CYP2C9 inhib 70, CYP2C19 inhib 70
O=C(CCc1ccccc1)NC(NC(=S)Nc1cccc(Cl)c1)C(Cl)(Cl)Cl (configuration not stated)	none (no result: CYP2C9 act, CYP2C19 activ, CYP2C9 inhib, CYP2C19 inhib)
COC(=O)c1c(C)oc2ccc(N(C(=O)c3ccncc3)S(=O)(=O)c3ccc(C)cc3C)cc12	none (no result: CYP2C9 act, CYP2C19 activ, CYP2C9 inhib, CYP2C19 inhib)
COC(=O)C(O)(CC(=O)Nc1ccccc1OC)C(F)(F)F (configuration not stated)	none (no result: CYP2C9 act, CYP2C19 activ, CYP2C9 inhib, CYP2C19 inhib)
Cc1cccc(C)c1NC(=O)COC(=O)c1cc(-c2cccnc2)nc2ccccc12	none (no result: CYP2C9 act, CYP2C19 activ, CYP2C9 inhib, CYP2C19 inhib)
CCOC(=O)c1sc2ncnc(NCC(c3cccs3)N(C)C)c2c1C (configuration not stated)	CYP2C19 inhib 58
CCCN(CCC)S(=O)(=O)c1cccc(C(=O)Nc2ccc3c(c2)OCO3)c1	CYP2C9 inhib 63.0
COCC(=O)Nc1cc([N+](=O)[O-])ccc1C	none
COC(=O)C1=C(C)NC(=O)/C1=C\c1cccs1	CYP2C9 inhib 57
CN(C(=O)c1ccc(Cl)c(S(=O)(=O)N2CCOCC2)c1)c1ccccc1C(=O)O	none
CCC(=O)Nc1nnc(Sc2ccc(N(C)C)cc2)s1	CYP2C19 inhib 96
COc1ccc(-c2nsc3c(N4CCN(C(=O)c5ccco5)CC4)ncnc23)cc1	none
COc1ccc(C2CC(=O)C3=C(C2)Nc2ncnn2C3c2ccccc2)cc1 (configuration not stated)	none
O=C(COC(=O)[C@H](Cc1ccccc1)NC(=O)c1cccs1)NC1CC1	none (no result: CYP2C9 act, CYP2C19 activ, CYP2C9 inhib, CYP2C19 inhib)
COc1cccc(/C(C#N)=C/c2c(-c3ccc(Cl)cc3)nc3c(C)cccn23)c1	CYP2C9 inhib 70, CYP2C19 inhib 55
CCN(CC)C(=O)CC(c1ccc(F)cc1)c1ccco1 (configuration not stated)	CYP2C19 inhib 62
Cc1ccc(S(=O)(=O)CCSc2nc(C)cc(C(F)(F)F)c2C#N)cc1	none (no result: CYP2C9 act, CYP2C19 activ, CYP2C9 inhib, CYP2C19 inhib)
